The structures appear in SMILES notation. Where “and” joins values, the source holds several entries; their conditions need not be identical. Equal entries are not always repeated. Results filed as inconclusive are left out. Some compounds were tested as several samples or in several runs, with calls that do not always agree. Calls of active or inactive are those of the source. Rule for the calls: active = hit-call score of the fitted dose curve at least 0.9, where 1 is the maximum; inconclusive = response in the unintended direction; inactive = score below 0.9.

One experiment concerns the target Cellular tumor antigen p53 (Homo sapiens) (UniProt P04637). Put plainly: TOX21_p53_BLA_p5_ratio: Tox21 HCT-116 p53 Agonism Beta-lactamase Assay, Ratio, Phase 5 (AID 2283599). The essentials: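 Beta-lactamase reporter ratio (blue 460 nm over green 530 nm, 405 nm excitation) after 2 h CCF4-AM loading, in HCT-116 cells exposed 16 h at 37 C to compounds pinned at 217-fold dilution. Increases relative to DMSO baseline scored.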
Take `O=c1n(CC2CO2)c(=O)n(CC2CO2)c(=O)n1CC1CO1` (configuration not stated): the AC50 was 32.2 µM (active) and 10.7 µM (active) and 22.6 µM (active).

For the molecule `Cc1ccc(S(=O)(=O)O)cc1C`, the outcome was inactive.

`COC(=O)c1c(Cl)c(Cl)c(C(=O)OC)c(Cl)c1Cl`: the outcome was inactive.

Take `CN(C)c1ccc(N=NS(=O)(=O)O)cc1`: the outcome was inactive.

In the case of `O=C1OC(=O)C2C3C=CC(C3)C12` (configuration not stated), the outcome was inactive.

Regarding `O=C(CCCCCCCCc1cccnc1)N1CCC(C=C(c2ccccc2)c2ccccc2)CC1`, the result was inactive.

As for `C[C@](N)(Cc1ccc(O)c(O)c1)C(=O)O`, the outcome was inactive.

On to `Cn1cnc([N+](=O)[O-])c1Sc1ncnc2nc[nH]c12`, for which the AC50 is 29.8 µM (active) and 34.8 µM (active).

As to `O=C1CCCCCN1`, the outcome was inactive.

As for `Oc1ccc2c(c1)-c1ccccc1C2`, the result was inactive.

Regarding `CCC(C)(C)C(=O)O[C@H]1C[C@@H](C)C=C2C=C[C@H](C)[C@H](CC[C@@H]3C[C@@H](O)CC(=O)O3)[C@H]21`, the result was inactive.

Turning to `Nc1cccc(N)c1`, the outcome was inactive.

`Nc1nc2ncc(CNc3ccc(C(=O)N[C@@H](CCC(=O)O)C(=O)O)cc3)nc2c(=O)[nH]1`: the result was inactive.

On to `Cn1c(=O)c2c(ncn2C)n(C)c1=O`, for which the result was inactive.

For `O=C(OC[C@H]1O[C@@H](OC(=O)c2cc(O)c(O)c(OC(=O)c3cc(O)c(O)c(O)c3)c2)[C@H](OC(=O)c2cc(O)c(O)c(OC(=O)c3cc(O)c(O)c(O)c3)c2)[C@@H](OC(=O)c2cc(O)c(O)c(OC(=O)c3cc(O)c(O)c(O)c3)c2)[C@@H]1OC(=O)c1cc(O)c(O)c(OC(=O)c2cc(O)c(O)c(O)c2)c1)c1cc(O)c(O)c(OC(=O)c2cc(O)c(O)c(O)c2)c1`, the AC50 was 17 µM (active) and 10.6 µM (active).

Take `Cc1[nH]cnc1C[C@H]1CCc2c(C)c3ccccc3n2C1=O`: the result was inactive.

`CCCCCCc1ccc(O)cc1O`: the AC50 is 78.1 µM (active) and 68.4 µM (active); the result was inactive.

With `CC(=O)OC[C@H]1O[C@@](COC(C)=O)(O[C@H]2O[C@H](COC(C)=O)[C@@H](OC(C)=O)[C@H](OC(C)=O)[C@H]2OC(C)=O)[C@@H](OC(C)=O)[C@@H]1OC(C)=O`, the result was inactive.

Regarding `O=P(OC(CCl)CCl)(OC(CCl)CCl)OC(CCl)CCl`, the outcome was inactive.

Regarding `COc1ccc(-n2nc(C(F)F)cc2-c2ccc(S(C)=O)cc2)cc1` (configuration not stated), the outcome was inactive.

Consider `O=C(O)c1cc(N=Nc2ccc(S(=O)(=O)Nc3ccccn3)cc2)ccc1O`, for which the result was inactive.

On to `CC(C)c1cccc(C(C)C)c1N1C(=O)c2ccc(O)cc2C1=O`, for which the AC50 is 2.05 µM (active).

`CC(=O)OCCC(C)C`: the result was inactive.

Take `O=C(O)c1cccc(N(Cc2cccnc2)c2ccc(OC(F)F)c(OC(F)F)c2)c1`: the outcome was inactive.

Tested on in the next experiment: not listed separately
Put plainly: TOX21_p53_BLA_p5_viability: Viability Assessment in the Tox21 HCT-116 p53 Agonism Beta-lactamase Assay, Phase 5 (AID 2283600). In a few lines: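 Compounds, pinned from DMSO at 217-fold dilution, were left on the cells for 16 h. The viability endpoint was ATP content measured by CellTiter-Glo luminescence, where falling signal reflects cytotoxicity.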
With `O=C1CCC(N2C(=O)c3ccccc3C2=O)C(=O)N1` (configuration not stated), the molecule was classed as inactive.

`C1N2CN3CN1CN(C2)C3`: the outcome was inactive.

Regarding `COC(=O)c1c(Cl)c(Cl)c(C(=O)OC)c(Cl)c1Cl`, the molecule was classed as inactive.

As to `CC(C)CC(C)(O)C#CC(C)(O)CC(C)C` (configuration not stated), the call was inactive.

As to `COC(=O)c1ccccc1O`, the molecule was classed as inactive.

With `C[C@](N)(Cc1ccc(O)c(O)c1)C(=O)O`, the call was inactive.

Turning to `O=C1CCCCCN1`, the outcome was inactive.

Take `Oc1ccc2c(c1)-c1ccccc1C2`: the molecule was classed as inactive.

Turning to `CCC(C)(C)C(=O)O[C@H]1C[C@@H](C)C=C2C=C[C@H](C)[C@H](CC[C@@H]3C[C@@H](O)CC(=O)O3)[C@H]21`, the molecule was called inactive.

For `Cc1[nH]cnc1C[C@H]1CCc2c(C)c3ccccc3n2C1=O`, the result was inactive.

In a further experiment the target is Cellular tumor antigen p53 (Homo sapiens) (UniProt P04637). Put plainly: TOX21_p53_BLA_p4_ratio: Tox21 HCT-116 p53 Agonism Beta-lactamase Assay, Ratio, Phase 4 (AID 2283601). In a few lines: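 Signal is the blue/green (460nm/530nm) ratio of cleaved versus uncleaved CCF4-AM substrate, read after 2 h substrate loading. Cells were HCT116 carrying the p53-responsive beta-lactamase reporter, dosed 16 h at 37C, 5% CO2; CellTiter-Glo measured in parallel.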
Chain of Cellular tumor antigen p53 (Homo sapiens) (P04637 whole entry, looked up): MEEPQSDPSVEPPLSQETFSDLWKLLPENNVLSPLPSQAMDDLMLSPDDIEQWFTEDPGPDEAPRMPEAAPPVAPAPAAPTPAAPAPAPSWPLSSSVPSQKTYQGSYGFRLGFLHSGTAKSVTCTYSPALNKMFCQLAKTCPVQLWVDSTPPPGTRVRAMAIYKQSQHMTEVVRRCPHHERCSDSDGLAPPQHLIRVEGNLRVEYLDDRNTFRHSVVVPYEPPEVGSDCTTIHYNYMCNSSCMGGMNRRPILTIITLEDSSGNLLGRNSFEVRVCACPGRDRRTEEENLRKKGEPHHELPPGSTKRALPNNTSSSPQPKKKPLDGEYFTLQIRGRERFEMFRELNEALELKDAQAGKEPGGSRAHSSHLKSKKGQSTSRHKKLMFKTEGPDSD
Turning to `O=c1n(CC2CO2)c(=O)n(CC2CO2)c(=O)n1CC1CO1` (configuration not stated), the AC50 is 33.7 µM (active) and 32.1 µM (active) and 23.5 µM (active).

`O=C1CCC(N2C(=O)c3ccccc3C2=O)C(=O)N1` (configuration not stated): the outcome was inactive.

With `Cc1ccc(S(=O)(=O)O)cc1C`, the outcome was inactive.

For the molecule `C1N2CN3CN1CN(C2)C3`, the outcome was inactive.

In the case of `COC(=O)c1c(Cl)c(Cl)c(C(=O)OC)c(Cl)c1Cl`, the outcome was inactive.

Turning to `CN(C)c1ccc(N=NS(=O)(=O)O)cc1`, the outcome was inactive.

Regarding `CC(C)CC(C)(O)C#CC(C)(O)CC(C)C` (configuration not stated), the result was inactive.

Turning to `O=C1OC(=O)C2C3C=CC(C3)C12` (configuration not stated), the result was inactive.

As to `COC(=O)c1ccccc1O`, the result was inactive.

Regarding `O=C(CCCCCCCCc1cccnc1)N1CCC(C=C(c2ccccc2)c2ccccc2)CC1`, the result was inactive.

In the case of `C[C@](N)(Cc1ccc(O)c(O)c1)C(=O)O`, the outcome was inactive.

As for `Cn1cnc([N+](=O)[O-])c1Sc1ncnc2nc[nH]c12`, the AC50 is 22.2 µM (active) and 34.3 µM (active).

Regarding `O=C1CCCCCN1`, the result was inactive.

As to `Oc1ccc2c(c1)-c1ccccc1C2`, the AC50 was 79.7 µM (active).

With `CC(C)=CCC/C(C)=C\CO`, the outcome was inactive.

On to `CCC(C)(C)C(=O)O[C@H]1C[C@@H](C)C=C2C=C[C@H](C)[C@H](CC[C@@H]3C[C@@H](O)CC(=O)O3)[C@H]21`, for which the result was inactive.

As for `Nc1cccc(N)c1`, the outcome was inactive.

For the molecule `Nc1nc2ncc(CNc3ccc(C(=O)N[C@@H](CCC(=O)O)C(=O)O)cc3)nc2c(=O)[nH]1`, the outcome was inactive.

As for `Cn1c(=O)c2c(ncn2C)n(C)c1=O`, the result was inactive.

`O=C(OC[C@H]1O[C@@H](OC(=O)c2cc(O)c(O)c(OC(=O)c3cc(O)c(O)c(O)c3)c2)[C@H](OC(=O)c2cc(O)c(O)c(OC(=O)c3cc(O)c(O)c(O)c3)c2)[C@@H](OC(=O)c2cc(O)c(O)c(OC(=O)c3cc(O)c(O)c(O)c3)c2)[C@@H]1OC(=O)c1cc(O)c(O)c(OC(=O)c2cc(O)c(O)c(O)c2)c1)c1cc(O)c(O)c(OC(=O)c2cc(O)c(O)c(O)c2)c1`: the AC50 is 7.98 µM (active) and 3.2 µM (active).

For the molecule `Cc1[nH]cnc1C[C@H]1CCc2c(C)c3ccccc3n2C1=O`, the outcome was inactive.

Regarding `CCCCCCc1ccc(O)cc1O`, the AC50 was 51.2 µM (active) and 63.3 µM (active) and 39.6 µM (active).

As to `O=P(OC(CCl)CCl)(OC(CCl)CCl)OC(CCl)CCl`, the outcome was inactive.

Regarding `O=C(O)c1cc(N=Nc2ccc(S(=O)(=O)Nc3ccccn3)cc2)ccc1O`, the outcome was inactive.

As to `CC(C)c1cccc(C(C)C)c1N1C(=O)c2ccc(O)cc2C1=O`, the AC50 is 69.5 µM (active).

`CC(=O)OCCC(C)C`: the outcome was inactive.

As for `O=C(O)c1cccc(N(Cc2cccnc2)c2ccc(OC(F)F)c(OC(F)F)c2)c1`, the outcome was inactive.

As a reminder, the AC50 is the concentration at which the activity in the assay is half-maximal.

(Values after PubChem BioAssay (EPA / NIEHS).)
